HPGD block: inhibitors of human 15-hydroxyprostaglandin dehydrogenase (HPGD). P15428. Potency, µM, for inactives: at the highest dose activity change, negative = inhibition, usual class: inhibitors. actives 4.3% (n = 150,000). purified HPGD, NADH fluorescence kinetic, PGE2 substrate; note: potency is the fitted concentration of half-maximal effect
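NADH formation kinetics: reaction with 30 uM PGE2 and 1 mM NAD+ (final), 20 nM enzyme, Tris-HCl pH 8 with Tween 20, after 15 min compound preincubation at room temperature. Fluorescence change, last versus first of five reads.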
Lamin A splicing: LMNA splicing modulation | HeLa LMNA splicing GFP/RFP minigene ratio, 48 h | Potency, µM (highest dose often 46.1 µM), for inactives: at the highest dose ratio change, negative = inhibition, most hits filed as inhibitors | actives 0.01% (n = 200,000) | AID 1487; active = well fitted inhibition curve with a large enough effect in the signal ratio, with a control signal flat, not every such curve was filed as active; inconclusive = small, poorly fitted or top-dose-only effect, or effect the other way, or a change in a side signal; the % refers to the signal ratio; note: potency is the fitted concentration of half-maximal effect
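S3 HeLa cells stably expressing lamin A-EGFP splicing minigene plus DsRed2, 600 cells/well, 48 h compound exposure at 37C. Laser-scanning cytometry; analysed as GFP (500-530 nm)/RFP (575-640 nm) total intensity ratio; 0.5% DMSO vehicle.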
ALDH1A1 inh: blocks purified human ALDH1A1 activity. Purified ALDH1A1, NADH fluorescence, propionaldehyde substrate. Potency, µM (titrated, usually from 75.3 µM), for inactives: at the highest dose activity, negative = inhibition, usual class: inhibitors. actives 7.3% (n = 220,000). AID 1030;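 note: potency is the fitted concentration of half-maximal effect; plate controls were no enzyme wells and a reference inhibitor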
Target sequence (P00352 whole entry, looked up): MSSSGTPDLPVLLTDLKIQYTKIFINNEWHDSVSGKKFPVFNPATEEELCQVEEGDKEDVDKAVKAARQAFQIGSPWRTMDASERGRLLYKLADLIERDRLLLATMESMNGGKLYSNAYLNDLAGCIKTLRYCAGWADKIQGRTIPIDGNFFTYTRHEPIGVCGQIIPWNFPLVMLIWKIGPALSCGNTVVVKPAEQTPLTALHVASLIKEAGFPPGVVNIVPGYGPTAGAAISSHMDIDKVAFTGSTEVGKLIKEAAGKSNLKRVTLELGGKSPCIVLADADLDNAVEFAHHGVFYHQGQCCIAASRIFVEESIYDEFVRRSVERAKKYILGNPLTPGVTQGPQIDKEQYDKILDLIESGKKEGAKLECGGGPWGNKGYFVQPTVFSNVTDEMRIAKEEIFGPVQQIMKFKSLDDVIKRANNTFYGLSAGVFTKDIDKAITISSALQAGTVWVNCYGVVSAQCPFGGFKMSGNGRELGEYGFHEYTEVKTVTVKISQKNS
ALOX12 inhib: blocks human 12-lipoxygenase activity; purified 12-hLO, xylenol orange hydroperoxide absorbance; P18054; actives 0.12% (n = 150,000); Potency, µM (doses to about 57.1 µM), inactives show top-dose activity change, negative = inhibition, actives largely listed as inhibitors; AID 1452; active = well fitted inhibition curve with a large enough effect; inconclusive = small, poorly fitted or top-dose-only effect; note: potency is the fitted concentration of half-maximal effect; nearly all actives have a fitted effect of over 55% in size
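Hydroperoxide formation by human 12-lipoxygenase from 40 uM arachidonic acid was followed colorimetrically via ferric-xylenol orange complex, using the 573/405 nm absorbance ratio. Enzyme concentration was 150 nM, with 30 min reaction at room temperature.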
PNC inhibitor: perinucleolar compartment assembly inhibition | PC3M PTB-GFP, PNC prevalence imaging, 16 h; hits give low values | activity change (PNC), negative = inhibition, % at 10 µM | actives 3.1% (n = 140,000) | AID 2417;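 active = readout at or below -70, meaning at least 70% loss of cells showing the perinucleolar compartment, a nuclear body marking cancer cells; inconclusive = readout between -30 and a set limit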;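 note: plate controls were DMSO wells for no effect and camptothecin positive control wells for full effect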
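Read-out is percentage of cells bearing a perinucleolar compartment, from automated 20x imaging of fixed, Hoechst-stained PC3M PTB-GFP cells. Cells were seeded 4 h, then exposed 16 h to compound (23 nl of library stock) in duplicate plates.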
* hit, by the source's call; ? = inconclusive; / = no result given; [ ] = another dose, or the depositor's remark. Hits are enriched below; roughly 10% of the tested compounds scored in any of these assays. Unless noted, calls come from the whole dose curve; as a rule, active = well fitted inhibition curve with a large enough effect (not every such curve was filed as active); inconclusive = small, poorly fitted or top-dose-only effect, or another doubt; inactive = no such curve, though single readings can be large or run the other way. Unless noted, % is set by controls: 0 for no effect and ±100 for the full control effect.

SMILES | HPGD block | Lamin A splicing | ALDH1A1 inh | ALOX12 inhib | PNC inhibitor
Cc1cccc(C)c1NC(=S)NC1CCCCC1 | / | -9% | -6% | ? | 41
N#Cc1ccc(C(=O)CSc2nnc(-c3ccc(C(F)(F)F)cn3)s2)cc1 | / | / | 35µM* | / | /
O=C(CCN1CCN(CC(=O)Nc2ccccc2F)CC1)Nc1ccccc1F | -1% | 5% | ? | -3% | ?
Cc1noc(C)c1C(=O)N1CCC2(CCCN(Cc3nccs3)C2)CC1 | -6% | / | -1% | 1% | /
COc1ccc(S(=O)(=O)NCC2CCCN(CC(C)(C)C)C2)cc1 (stereo unspecified) | / | ? | 20µM* | / | /
CC(=O)Nc1ccc(/C=C(\C#N)C(=O)NCc2ccccc2)cc1 | ? | -5% | -9% | -2% | 49
CN(C)c1ccc(-c2cc(-n3ccnc3)ncn2)cc1 | ? | ? | ? | -6% | /
COC(=O)c1sc(SC)c(-c2ccon2)c1C | / | -4%[46 µM] | 0% | / | /
O=C(CCS(=O)(=O)Cc1ccccc1F)N1CCc2ccccc2C1 | -10% | 7%[0.0737 µM] | 3.5µM* | -3% | 52
COc1ccc(NC(=O)CSc2ccc3nnc(-c4cccnc4)n3n2)c(OC)c1 | / | -16%[46 µM] | 40µM* | / | /
COc1ccc(NC(=O)CN2CCN(CC(=O)Nc3ccccc3F)CC2)c(OC)c1 | -16% | -11% | 18µM* | -6% | -9
CC(=O)c1cccc(N(CC(=O)N2CCCC2)S(C)(=O)=O)c1 | 0% | -16% | 25µM* | -1% | 36
O=c1c(F)cn(C2CCCO2)c(=O)n1Cc1c(Cl)cccc1Cl (stereo unspecified) | 16µM* | -9% | -1% | 2% | -9
CC(C)n1nnnc1SCC(=O)N1CCN(C(=O)c2ccco2)CC1 | -2% | -10% | 25µM* | -1% | -30
C/C(=N/NC(=S)Nc1cccc(C)c1)c1cccc([N+](=O)[O-])c1 | / | / | 8.9µM* | / | /
Cc1ccc(Cn2c(SCCN3CCOCC3)nc3c2c(=O)n(C)c(=O)n3C)cc1 | / | 4% | -1% | -4% | -81*
COc1cc(OC)c(OC)cc1CNC1CCCCCC1 | -9% | -12% | -14% | -4% | -3
Cc1ccc(SCc2[nH]nc3c2C2(C(=O)Nc4ccc([N+](=O)[O-])cc42)C(C#N)=C(N)O3)cc1 (stereo unspecified) | -22% | -11% | 13µM* | -25% | -12
Brc1cc2c(cc1/C=N/Nc1nc(N3CCCC3)nc(N3CCOCC3)n1)OCO2 | -7% | 6% | 14µM* | 1% | ?
COc1ccc2[nH]cc(CCNc3nc(-c4ccccc4OC)nc4ccccc34)c2c1 | / | ? | 5% | / | /
Cc1ccc(CN2CCN(C3CCNCC3)C(=O)C2=O)cc1 | / | -3%[46 µM] | / | / | /
S=C1NC(C23CC4CC(CC(C4)C2)C3)=CC(c2ccc3c(c2)OCO3)N1 (stereo unspecified) | / | / | 2.5µM* | / | /
COc1cccc(CS(=O)(=O)c2nnnn2C2CCCCC2)c1 | -2% | / | 1% | / | /
COc1ccc(OCC(=O)Nc2ccccc2Cl)cc1 | / | -14%[46 µM] | -8% | / | /
O=C(c1cc2nc(-c3cccs3)cc(C(F)(F)Cl)n2n1)N1CCCc2ccccc21 | ? | -1% | -13% | 4% | 25
SMILES | HPGD block | Lamin A splicing | ALDH1A1 inh | ALOX12 inhib | PNC inhibitor
CCC(c1nnnn1Cc1ccco1)N1CCN(C(=O)c2ccco2)CC1 (stereo unspecified) | 0% | -4% | ? | 2% | 3
COc1ccccc1Nc1sc(C(=O)c2ccc3c(c2)OCO3)c(N)c1S(=O)(=O)c1ccccc1 | / | -1%[46 µM] | / | / | /
CCCCNN | 2% | / | 3%[13.5 µM] | -6%[11.4 µM] | /
Cc1cccc(C)c1N1CCN(C(=O)N2CCOCC2)CC1 | / | / | 11µM* | / | /
CCOC(=O)c1ccc(-c2c(C(=O)OCC)oc3cc(O)c(CC)cc3c2=O)o1 | -17% | -1% | 10µM* | -8% | 2
CC(C)Cc1nnc(NS(C)(=O)=O)s1 | -19% | 0% | 25µM* | -1% | 20
COc1ccccc1-c1n[nH]c(=S)n1N | / | / | 5% | / | /
CC(/C=N/NC(=O)Cc1cccn1C)=C\c1ccco1 | ? | 2% | 14µM* | -10% | 29
COc1ccc2c(c1)S/C(=C\C(=O)c1ccncc1)N2C | 28µM* | 10% | 14µM* | ? | -12
CC1(C)SC2C(N3C(=O)C(c4ccccc4)NC3(C)C)C(=O)N2C1C(=O)O (stereo unspecified) | -20% | ? | -5% | -2% | /
C[C@@H]1OC(OC2CC[C@@]3(C)C(CC[C@@]4(C)C3CC=C3C5CC(C)(C)CC[C@]5(C(=O)OC5OCC(O)[C@@H](O)[C@@H]5OC5O[C@@H](C)[C@H](O[C@H]6OC(CO)C(O)C(O)C6O)C(O)C5O)C(O)C[C@@]34C)C2(C)C)C(O)C(O)[C@H]1OC1OCC(O)C(O)[C@H]1O (stereo partly specified) | -5% | ? | 5% | -11% | /
CCOC(=O)c1scc(-c2ccc(C)cc2)c1S(=O)(=O)N1CCN(c2ccccc2)CC1 | / | 10%[46 µM] | / | / | /
NC(=S)NNc1cc(Cl)cc(Cl)c1 | -14% | ? | 2µM* | ? | -9
Cc1ccc(-c2csc(NC(=O)Cc3ccc(F)cc3)n2)o1 | / | ? | 3.5µM* | / | /
COC(=O)[C@H](Cc1ccccc1)NC(=O)O[C@@H]1C(=O)c2ccc(OC)cc2O[C@H]1c1cccc(C(F)(F)F)c1 | -15% | / | -1% | / | /
O=C(Nc1ccc2nc(-c3ccc(Br)o3)[nH]c2c1)c1ccco1 | -20% | -5% | -9% | -2% | -22
O=C(NCc1ccco1)c1cccc(S(=O)(=O)N2CCOCC2)c1 | -12% | 16% | -6% | 0% | ?
Cn1c(=O)c2c(nc(N3CCCCC3)n2CCSc2nc3ccccc3s2)n(C)c1=O | -11% | ? | 28µM* | -3% | 29
CCOc1ccc(NC(=O)CSc2nc3ccccc3c(=O)n2CCCC(=O)NCCCN2CCCC2=O)cc1 | / | / | 7.9µM* | / | /
CCOC(=O)C1CCCN(c2nnnn2-c2ccccc2)C1 (stereo unspecified) | -12% | 16% | 7.1µM* | 4% | -26
CC(=O)[C@@H]1[C@@H]2C(=O)N(Cc3ccccc3)C(=O)[C@@H]2C2c3ccccc3C=CN21 (stereo partly specified) | ? | 2% | 20µM* | -7% | -19
COC(=O)CN(C#N)c1nc(NC(C)C)nc(NC(C)C)n1 | / | / | 8% | / | /

From PubChem
